Pf growth 96h: Primary qHTS for delayed death inhibitors of the malarial parasite plastid, 96 hour incubation. P. falciparum luciferase reporter growth, 96 h. Potency, µM (highest dose often 28.7 µM), inactives show at the top dose activity change, negative = inhibition, most hits filed as inhibitors. hit rate 6.9% among 320,000; further: potency means the concentration at half of the fitted maximal effect; on the % scale 0 is the no-effect control and ±100 the full control effect
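96 h incubation, 37 C, 5% CO2, of luciferase-reporter P. falciparum-infected RBCs (2% hematocrit, 0.05% parasitemia final) with test compounds; endpoint luminescence.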
Pf growth 48h: Primary qHTS for delayed death inhibitors of the malarial parasite plastid, 48 hour incubation | hit rate 5.9% among 310,000 | AID 504832, 2011 | Potency, µM (doses to about 28.7 µM), for the others: at the top dose activity change, negative = inhibition, actives largely listed as inhibitors | P. falciparum luciferase growth in erythrocytes, 48 h; further: potency means the concentration at half of the fitted maximal effect; on the % scale 0 is the no-effect control and ±100 the full control effect
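In quantitative HTS format, infected erythrocytes bearing luciferase-reporter parasites were treated for a single generation at 37 C. Luminescence after adding detection reagent served as the growth measure.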
Sm TGR inh: qHTS Assay for the Inhibitors of Schistosoma Mansoni Peroxiredoxins; AID 485364, 2010; Schistosoma mansoni thioredoxin glutathione reductase (TGR), Q962Y6; hit rate 3% among 360,000; Potency, µM (highest dose often 114 µM), for inactives: top-dose activity change, negative = inhibition, usual class: inhibitors; purified TGR, DTNB reduction, TNB absorbance 405 nm; further: potency means the concentration at half of the fitted maximal effect; on the % scale 0 is the no-effect control and ±100 the full control effect; nearly all actives have a fitted effect of over 60% in size
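TGR 20 nM + NADPH 100 uM (dispensed conc.), cpd preinc 15 min RT; start with NADPH (500 uM addition) then DTNB (15 mM addition). Kinetic TNB absorbance, 405 nm filter. Four-parameter Hill fit across titration.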
NS1 inh: qHTS Assay for Inhibitors of Influenza NS1 Protein Function. Potency, µM (titrated, usually from 46.1 µM), for the others: at the highest dose activity, positive = more growth. hit rate 0.4% among 270,000; calls by dose curve; further: potency means the concentration at half of the fitted maximal effect; actives are rising curves; nearly all actives have a fitted effect of over 50% in size
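In this qHTS, NS1 from influenza A is expressed in budding yeast, where it slows growth. Cells are switched from glucose to 2% galactose medium (pH 6.0, -URA), treated with compound, and growth recovery is read at OD600.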
Cycloheximide cs: Cycloheximide Counterscreen for Small Molecule Inhibitors of Shiga Toxin | cell reporter, cycloheximide protein synthesis inhibition counterscreen | max response, % | hit rate 12% among 300,000; in the data active means max response mostly above about 13%, no sharp cut-off; inactive means mostly below about 14%; further: read at 38.3 µM for the half of the compounds with a filed dose; 0% is about no effect
Shiga toxin inh: A qHTS for Small Molecule Inhibitors of Shiga Toxin; Vero cells, Shiga toxin protein synthesis inhibition reporter; inhibition, % at 38.7 µM; hit rate 9.2% among 290,000; AID 2315, 2010; in the data active means inhibition mostly above about 28%, no sharp cut-off; inactive means mostly below about 43%; further: 0% is about no effect
* marks the source's active call; other numbers are inactive results; ? = inconclusive; . = not tested or not shown. An excerpt weighted towards active compounds, which were near 21% of everything screened. Unless noted, the call rests on the fitted dose curve; in most records, active means well fitted curve in the direction sought with a large enough effect; inconclusive means small, poorly fitted or top-dose-only effect, or another doubt; inactive means no such curve, though single readings can be large; an effect the other way counts as inactive or inconclusive.

SMILES | Pf growth 96h | Pf growth 48h | Sm TGR inh | NS1 inh | Cycloheximide cs | Shiga toxin inh
CCCCOc1cccc(NC(=O)c2cccc(C(=O)Nc3cccc(OCCCC)c3)c2)c1 | . | . | -2% | . | . | .
Cc1ccc(NC(=O)CN(C)C(=O)c2cccc(S(=O)(=O)NCc3ccccc3)c2)cc1 | 9% | -6% | 1% | . | . | .
Cc1ccccc1NC(=S)N=Nc1c(O)n(C)c2ccc(S(=O)(=O)N3CCOCC3)cc12 | 8% | 3.3µM* | 3% | ? | 11 | -6
CC(OC(=O)CCc1ccccc1)C(=O)Nc1ncc(Cl)cc1Cl (stereo not drawn) | 36% | 15% | 2% | -2% | 0 | -8
NC(=O)c1cc(S(=O)(=O)N2CCCC2)ccc1OCCOc1ccccc1F | 4% | ? | 1% | . | . | .
Cc1ccc(S(=O)(=O)CC(=O)c2ccccc2)cc1 | 24% | 0% | 17% | 3% | 21 | 65
Oc1ccc(C(c2nnnn2C2CCCC2)N2CCc3ccccc3C2)cc1 (stereo not drawn) | . | ? | 3.2µM* | 4% | 0 | -20
O=C(Nc1ccncc1)Nc1ccc(Br)cc1Cl | 11% | ? | -1% | -10% | 12 | -3
Cc1cccc(C)c1OCCCCN1CCNCC1 | 25% | ? | -19% | 27% | -1 | -15
CC(CS(=O)(=O)c1ccc2c(c1)NC(=O)CS2)C(=O)NCc1ccccc1Cl (stereo not drawn) | 73% | 1% | -16% | 10% | 12 | -4
Cc1cccc(Nc2nnc(SC/C(O)=C(\C#N)c3nc4ccccc4[nH]3)s2)c1C | 12µM* | ? | -4% | 28% | -2 | 2
O=C(CN(Cc1ccccc1Cl)C(=O)Cn1nnc(-c2cccs2)n1)NCC1CCCO1 (stereo not drawn) | 1.2µM* | 7% | 20% | -16% | 1 | -5
Cc1csc(NC(=O)[C@@H](NC(=O)c2ccccc2)C(C)C)n1 | -13% | 7% | -14% | -1% | -3 | 15
O=C(Oc1ccc(NC2=NS(=O)(=O)c3ccccc32)cc1)c1cccnc1 | -11% | -12% | 4% | . | 8 | -10
Cc1ccc(NS(=O)(=O)c2ccc(C(=O)NCC(c3ccco3)N(C)C)cc2)cc1 (stereo not drawn) | 12% | -4% | -7% | 1% | 2 | -36
CCCCOc1ncnc2c1[nH]c1ccc(OC)cc12 | 272% | 92% | 20% | -26% | 56* | 77*
COC(=O)c1ccc(/C=C/c2c(-c3ccc(OC)cc3)oc3ccc(N4CCOCC4)cc23)cc1 | 3.7µM* | ? | 0% | ? | 10 | 17
Cn1c(SCc2ccccc2)nnc1-c1ccco1 | 9% | -3% | -15% | . | 41* | 82*
Cc1ccc(Cc2cnc(N3C(=N)SC(c4ccccc4)C3=O)s2)cc1 (stereo not drawn) | 9.3µM* | 5% | -7% | 5% | 1 | 22
O=C(c1ccccc1)N1N=C(c2ccccc2)CC1c1ccc2nccnc2c1 (stereo not drawn) | ? | 9.3µM* | -1% | 12% | -5 | -9
CCCc1cc(=O)oc2cc(C)c3c(-c4cccc(OC)c4)coc3c12 | . | . | -4% | . | . | .
CC1CCN(S(=O)(=O)c2cc(C(=O)NC3(C)CCS(=O)(=O)C3)ccc2Br)CC1 (stereo not drawn) | 9.3µM* | ? | -3% | . | . | .
CC(=O)Nc1cccc(NC=C(C#N)C#N)c1 | -3% | -8% | 5% | 1% | -3 | -6
O=C(NC(=S)Nc1ccc2[nH]c(=O)[nH]c2c1)c1cccc(F)c1 | 4% | 41% | 2.8µM* | 11% | -8 | -9
O=C(COc1ccc(-c2ccccc2)cc1)NNC(=O)Nc1ccccc1 | ? | -5% | -9% | . | . | .
SMILES | Pf growth 96h | Pf growth 48h | Sm TGR inh | NS1 inh | Cycloheximide cs | Shiga toxin inh
COc1cccc(C(=O)N=c2sc3c(C)ccc(OC)c3n2C)c1 | 89% | 300% | 10% | 10% | 45* | 49*
COC(=O)c1ccccc1NC(=O)c1cnc(Nc2ccc(OC)cc2)c2ccccc12 | . | . | 9% | . | . | .
CC(=O)c1cc2c(cc1NC(=O)Cc1ccsc1)OCO2 | -8% | -6% | -13% | . | . | .
O=C(COC(=O)CNC(=O)c1ccccc1)Nc1nc(-c2ccccc2)cs1 | -39% | 69% | -1% | 2% | 25* | 40
COc1ccc(-n2nc(C(=O)NCC(=O)Nc3ccc(F)cc3)c3ccccc3c2=O)cc1 | 4% | 12µM* | -6% | -9% | -2 | -8
Cc1ccc(NC(=O)C2CCN(C(=O)[C@@H]3Cc4ccccc4CN3)CC2)c(C)c1 | 29% | 4% | -6% | 7% | 14* | -11
O=C(CNC(=S)N(CCCN1CCOCC1)Cc1cccs1)N1CCCCCC1 | ? | ? | 1% | . | -7 | -12
CCC(C)c1ccc(OCCN2CCCC2)cc1 (stereo not drawn) | ? | . | 6% | -5% | -3 | -14
Cc1ccc(NC(=O)Cn2nnc(C(=O)NCc3ccco3)c2N)cc1 | 0% | . | -11% | 5% | 2 | 2
Fc1ccc(CSc2ccc(-c3ccc4c(c3)OCO4)nn2)cc1 | 26% | 19% | 0% | -2% | 11* | 6
CN(C)c1ccc(C2CNC(c3ccc(Cl)c([N+](=O)[O-])c3)c3[nH]c4ccccc4c32)cc1 (stereo not drawn) | ? | ? | ? | -52% | 2 | 33
CN(C)c1ccc(CN(CC2CCCO2)C(=O)COc2ccccc2Cl)cc1 (stereo not drawn) | . | . | 0% | . | . | .
O=C(Nc1nnc(SCc2cccc3ccccc23)s1)C1COc2ccccc2O1 (stereo not drawn) | -5% | 11% | 2% | 16% | -1 | 1
COc1ccccc1CCNC(=O)C(C)n1nc(C)c2c(C)n(-c3ccccc3)nc2c1=O (stereo not drawn) | 12µM* | -12% | -3% | 10% | -4 | -3
Cc1cc(C)c2cccc(NC(=S)NC(=O)c3ccccc3)c2n1 | 1.9µM* | 10µM* | -2% | -1% | 11 | -5
O=C(Cc1ccc(Cl)cc1)NC1CC(=O)N(c2ccc3c(c2)OCCO3)C1 (stereo not drawn) | . | . | -3% | . | . | .
CSc1ccc(-c2c(C#N)c(N)nc3c2CCCC3)cc1 | 2.6µM* | 9% | -25% | -5% | -3 | -26
O=C(NC(=S)NCC1CCCO1)c1ccc(Cl)cc1 (stereo not drawn) | 15% | 67% | -16% | 14% | 29* | 41*

Compound activity as filed in PubChem BioAssay.
